Data published in PubChem BioAssay AID2613 (National Center for Advancing Translational Sciences (NCATS), 2010).
Records with an inconclusive call do not appear. A number with no mark means an inactive call. Activity calls are given as the source filed them. Calls follow the shape of the dose curve; as a rule, active = well fitted inhibition curve with a large enough effect; inconclusive = small, poorly fitted or top-dose-only effect; inactive = flat fitted curve, though single readings scatter.

What follows are compounds tested against Lysosomal acid glucosylceramidase (Homo sapiens) (UniProt P04062) (assay: qHTS Assay for Inhibitors and Activators of N370S glucocerebrosidase as a Potential Chaperone Treatment of Gaucher Disease: Activity in N370S Spleen Homogenate Using a Red Fluorescent Substrate). Settings: red fluorogenic substrate; series mostly up to 49.6 µM; activity change, negative = inhibition: at the top concentration.
Lysosomal acid glucosylceramidase (Homo sapiens), sequence (P04062 whole entry N409S): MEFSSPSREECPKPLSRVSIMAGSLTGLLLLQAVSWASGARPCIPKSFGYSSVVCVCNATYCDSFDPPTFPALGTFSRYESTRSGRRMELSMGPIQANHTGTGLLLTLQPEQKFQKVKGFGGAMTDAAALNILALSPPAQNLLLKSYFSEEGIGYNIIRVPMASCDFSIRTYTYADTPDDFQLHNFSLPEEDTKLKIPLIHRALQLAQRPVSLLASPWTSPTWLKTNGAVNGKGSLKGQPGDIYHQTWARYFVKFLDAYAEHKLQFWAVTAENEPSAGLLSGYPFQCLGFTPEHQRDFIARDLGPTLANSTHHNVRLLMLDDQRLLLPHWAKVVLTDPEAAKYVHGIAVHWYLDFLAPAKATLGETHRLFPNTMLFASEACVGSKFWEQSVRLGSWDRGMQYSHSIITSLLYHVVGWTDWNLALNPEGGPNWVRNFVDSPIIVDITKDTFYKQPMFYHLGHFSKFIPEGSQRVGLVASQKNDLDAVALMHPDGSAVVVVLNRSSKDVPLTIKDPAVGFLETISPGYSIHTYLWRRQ
Source text: NIH Chemical Genomics Center [NCGC]
NIH Molecular Libraries Probe Production Centers Network [MLPCN]
Assay Submitter (PI): Wei Zheng
Glucocerebrosidase (GC) catalyzes the hydrolysis of beta-glucocerebroside to glucose and ceramide in lysosomes. Mutations in the glucocerebrosidase gene result in Gaucher disease, an autosomal recessive lysosomal storage disorder. Many of the mutations encountered in patients with Gaucher disease are missense alterations that may cause misfolding, decreased stability and/or mistrafficking of this lysosomal protein. […] These inhibitors include iminosugar analogs and three non-iminosugar inhibitors identified from a previous HTS of 62,000 compounds with the wild type recombinant enzyme. However, the enhancement of enzyme activity by the chaperone action of an enzyme inhibitor must be balanced against the direct inhibition of the enzyme. An enzyme activator could also function as a chaperone by binding to the enzyme and helping to correct its misfolding and mistrafficking. While activators for GC have not yet been identified, they may have better therapeutic potential than inhibitors. Therefore the discovery and development of chemical activators may provide a new strategy for the chaperone therapy.
We have optimized a new assay using N370S mutant GC derived from the spleen of a Gaucher patient. […] In addition, the MLPCN compound library has expanded, which increases the chance of finding new and better probes.
This confirmation assay tests for compound activity in spleen homogenate from a patient homozygous for the N370S mutation using an alternate resorufin-based substrate.
NCGC Assay Protocol Summary:
This is a fluorogenic enzyme assay with resorufin-beta-D-glucopyranoside as the substrate and mutant N370S glucocerebrosidase from human spleen homogenate as the enzyme preparation. Upon the hydrolysis of this fluorogenic substrate, the resulting product, […] which can be detected by a standard fluorescence plate reader. Data were normalized to the controls for basal activity (without enzyme) and 100% activity (with enzyme). The AC50 values were determined from concentration-response data modeled with the standard Hill equation.
Assay buffer: 50 mM citric acid (titrated with potassium phosphate to pH 5.0), 100 mM potassium chloride, 10 mM sodium chloride, 1 mM magnesium chloride, 0.01% Tween-20.
1536-well assay protocol:
(1) Add 2 ul/well of spleen homogenate (27 ug final)
(2) Add 23 nL compounds in DMSO solution. The final titration was 0.5 nM to 58 uM.
(3) Add 2 ul of substrate (1 mM final)
(4) Incubate at 37C for 40 min.
(5) Add 2 ul stop solution (1M NaOH and 1M Glycine mixture, pH 10)
(6) Detect the assay plate in a ViewLux plate reader (PerkinElmer) with Ex=365 nm and Em=440nm.
Keywords: Glucocerebrosidase, beta-glucosidase, Gaucher Disease, pharmacological chaperone, chaperone therapy, high throughput screening, glucocerebrosidase inhibitor, MLSMR, MLSCN, NIH Roadmap, qHTS and NCGC

SMILES | activity change, negative = inhibition [%] | Potency
c1ccc2c(NCC3CCCO3)nc(N3CCOCC3)nc2c1 (centres undefined) | -5.75 | –
O=C(Nc1cnn(Cc2ccc(F)cc2)c1)c1cnn2c(C(F)F)cc(-c3ccccc3)nc12 | 5.28 | –
COc1cc(OC)c2c(N)c(C#N)c(C(F)(F)C(F)(F)F)nc2c1 | 4.03 | –
O=C(COc1ccccc1C(=O)c1cnn(-c2ccccc2)c1)Nc1ccccc1 | -1.7 | –
CCCC1CCC(C(=O)Nc2ccc3nc(N4CCOCC4)cc(C)c3c2)CC1 (centres undefined) | – | 0.562 µM (active)
O=C(NCc1ccccc1)c1ccc(NS(=O)(=O)c2ccccc2)cc1 | -26.8 | –
Clc1ccccc1-c1nccc(NCc2ccccc2)n1 | – | 3.55 µM (active)
CCC(C)NC(=O)COC(=O)c1ccccc1OCC(=O)Nc1ccc(Br)cc1 (centres undefined) | 0.863 | –
Cc1cc(C)cc(N(CC(=O)NC2CCC(C)CC2)S(=O)(=O)c2c(C)[nH]c(=O)[nH]c2=O)c1 (centres undefined) | – | 0.562 µM (active)
Cc1cc(C)n2ncc(C(=O)Nc3ccc(Cl)c(Cl)c3)c2n1 | 1.27 | –
Cc1ccc(Cl)cc1NC(=O)c1ccccc1OCC(=O)Nc1ccc(Cl)cc1 | -9.04 | –
Nc1nc(-c2ccccc2)c(N=Nc2ccc(Cl)cc2)s1 | -1.35 | –
CCOc1ccc(N(CC(=O)NC2CCCCCC2)S(=O)(=O)c2c(C)[nH]c(=O)[nH]c2=O)cc1 | – | 2.82 µM (active)
OCCNc1nc(Nc2ccc(Cl)cc2)nc(N2CCCC2)n1 | – | 35.5 µM (active)
Cc1ccc(NC(=O)COc2ccccc2C(=O)Nc2ccccc2)cc1Cl | -0.617 | –
COc1cccc(NC(=S)N(CCCN2CCOCC2)Cc2cn(C)c3ccccc23)c1 | – | 4.47 µM (active)
CCc1cc(C(=O)N/N=C/c2c(C)[nH]c3ccccc23)cs1 | 0.119 | –
O=C(COc1ccccc1[N+](=O)[O-])Nc1ccc(Br)cc1 | 2.03 | –
Cc1ccc(S(=O)(=O)Nc2ccc(C(=O)NCc3ccccc3)cc2)cc1 | -14.8 | –
Cc1cc(N2CCOCC2)nc2ccc(NC(=O)c3ccco3)cc12 | -10.1 | –
CC1(C)CC(=O)C2=C(C1)c1c(ccc3ccccc13)NC2c1ccc(Br)o1 (centres undefined) | -4.56 | –
O=S(=O)(c1ccc(Cl)cc1)N1CCN(c2nc(-c3cccs3)nc3ccccc23)CC1 | – | 0.891 µM (active)
CC(C)(C)C(=O)OCCNc1nc(-c2ccccc2)nc2ccccc12 | – | 3.98 µM (active)
COc1ccccc1OCC(=O)Nc1oc(-c2ccccc2)c(-c2ccccc2)c1C#N | 1.85 | –
